# PubChem BioAssay (Tox21)
# A number with no mark means an inactive call. Records with an inconclusive call do not appear. Where a call stands in place of a potency, no number is given. Calls of active or inactive are those of the source. Unless noted, calls come from the whole dose curve; as a rule, active = well fitted curve in the direction sought with a large enough effect in the repeat runs; inconclusive = weak or mixed curves; inactive = no such curve, though single readings can be large; an effect the other way counts as inactive or inconclusive.
# Experiments:
# [1] = qHTS assay for small molecule agonists of the p53 signaling pathway (AID 651631; calls by dose curve; note: nearly all actives have a fitted effect of over 15% in size)
# In short: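 Stably transfected HCT-116 cells (beta-lactamase behind p53 response elements) get compounds after a 5 h settling period; 16 h later at 37 °C, FRET substrate is loaded and fluorescence read after 2 h.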
# [2] = qHTS assay for small molecules that induce genotoxicity in human embryonic kidney cells expressing luciferase-tagged ATAD5 (AID 651632); note: nearly all actives have a fitted effect of over 15% in size
# In short: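 Increased luciferase signal from ATAD5-tagged reporter cells indicates DNA-damage-driven ATAD5 induction. HEK293T cells are treated for 16 hr at 37C before detection with Amplite.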
# [3] = qHTS assay for small molecule disruptors of the mitochondrial membrane potential - cell viability (AID 720634; calls by dose curve;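 note: human HepG2 liver cancer cells; series mostly up to about 83 µM; nearly all actives have a fitted effect of over 20% in size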)
# In short: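 After overnight attachment at 37 C, HepG2 cells received compound or DMSO vehicle for 1 hr. Viability is then taken from ATP-driven luminescence following a 30 min room-temperature CellTiter-Glo step.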
# [4] = qHTS assay to test for compound auto fluorescence at 590 nm (red) in HepG2 cells (AID 720674)
# In short: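 Rose Bengal sodium served as the red fluorophore standard. HepG2 monolayers (overnight attachment, MEM with 10% FBS) were exposed to test compounds for 1 hr at 37 C and read at Ex 540/Em 590 nm.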
# [5] = qHTS assay to test for compound auto fluorescence at 535 nm (green) in HepG2 cells (AID 720675)
# [6] = qHTS assay to test for compound auto fluorescence at 460 nm (blue) in HEK293 cells (AID 720678)
# In short: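 Blue-channel (Ex/Em 405/460 nm) intensity measured in HEK293 cultures after overnight compound exposure at 37C; signal expressed relative to triamterene. Cells plated 2,000 per well in 10% dialyzed FBS medium and allowed 4-5 hr to attach.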
# [7] = qHTS assay to test for compound auto fluorescence at 590 nm (red) in HEK293 cells (AID 720679)
# In short: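 Red-channel autofluorescence (Ex/Em 540/590 nm; Rose Bengal sodium reference) was measured after overnight 37C, 5% CO2 exposure of attached HEK293 cells, 2,000 per well in medium with 10% dialyzed FBS.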
# [8] = qHTS assay for small molecules that induce genotoxicity in human embryonic kidney cells expressing luciferase-tagged ATAD5 - cell viability (AID 651634; calls by dose curve; note: nearly all actives have a fitted effect of over 25% in size; note: potency is the fitted concentration of half-maximal effect)
# In short: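 Cytotoxicity counterscreen in HEK293T cells bearing an ATAD5-luciferase reporter: live-cell protease activity measured by CellTiter-Fluor fluorescence after 15.5 hr compound exposure.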
# [9] = qHTS assay for small molecule disruptors of the mitochondrial membrane potential (AID 720635); note: potency is the fitted concentration of half-maximal effect
# In short: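 HepG2 cells (2,000/well) attached overnight at 37C, then took compound for 1 hr at 37C, 5% CO2. Mito-MPS dye was added for 30 min; fluorescence was read at 490/535 nm (monomers) and 540/590 nm (aggregates).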
# [10] = qHTS assay for small molecule agonists of the p53 signaling pathway - cell viability (AID 651633; calls by dose curve;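 note: p53RE-bla HCT reporter cells with a stable beta-lactamase p53 reporter; series mostly up to about 83 µM; nearly all actives have a fitted effect of over 30% in size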)
# In short: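 p53RE-bla cells, seeded at 4,000 per well and rested 5 h at 37 C/5% CO2, received compounds in DMSO for 16 h at 37 C. CellTiter-Glo was then added, and luminescence was read after 30 min at room temperature to gauge cytotoxicity.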
Compound,Potency [1],Potency [2],Potency [3],"fluorescence, relative to Rose Bengal [4]","fluorescence, % of fluorescein control [5]","fluorescence, % of triamterene [6]","fluorescence, % of fluorescent control [7]",Potency [8],outcome [4],outcome [5],Potency [6],outcome [7],Potency [9],Potency [10]
C[N+]1(C)CCC(=C(c2ccccc2)c2ccccc2)CC1,inactive,inactive,inactive,-0.257% [at 18.6 µM],-0.0806% [at 18.6 µM],0.577% [at 18.6 µM],-0.153% [at 18.6 µM],–,–,–,–,–,–,–
Nc1ccc(S(=O)(=O)O)cc1,inactive,inactive,inactive,–,–,–,–,inactive,inactive,inactive,inactive,inactive,–,–
CCCCC(=O)O[C@]1(C(=O)CO)[C@@H](C)C[C@H]2[C@@H]3CCC4=CC(=O)C=C[C@]4(C)[C@@]3(F)[C@@H](O)C[C@@]21C,inactive,inactive,–,–,–,–,–,inactive,inactive,–,inactive,inactive,19.3 µM (active),–
O=C(O)Cc1ccc(-c2ccccc2)cc1,inactive,–,inactive,0.37% [at 18.6 µM],-0.0175% [at 18.6 µM],-0.322% [at 18.6 µM],-0.147% [at 18.6 µM],inactive,–,–,–,–,inactive,inactive
CC(C)(C)CC(C)(C)c1ccc(OCCO)cc1,inactive,–,inactive,–,–,–,–,54.2 µM (active),inactive,inactive,inactive,inactive,60.8 µM (active),–
C=CC(C)(O)CCCC(C)CCCC(C)CCCC(C)C (centres undefined),inactive,–,inactive,–,–,–,–,inactive,inactive,inactive,inactive,–,–,–
O=C(N[C@@H](c1ccccc1)[C@@H]1CCCCN1)c1cccc(C(F)(F)F)c1Cl,–,inactive,inactive,–,–,–,–,inactive,inactive,inactive,inactive,–,–,inactive
CN1CCN(c2c(F)cc3c(=O)c(C(=O)O)cn4c3c2OCN4C)CC1,inactive,–,inactive,–,–,–,–,inactive,inactive,inactive,inactive,inactive,–,inactive
NC(=O)Nc1ccc(Cl)c(Cl)c1,–,inactive,inactive,–,–,–,–,inactive,inactive,inactive,inactive,inactive,48.4 µM (active),inactive
Fc1ccccc1[C@@H](F)COC1CCC(Nc2ncnc3[nH]ncc23)CC1 (some centres undefined),inactive,–,inactive,–,–,–,–,–,inactive,–,inactive,inactive,2.73 µM (active),inactive
O=C(O)C(Cc1cc(I)c(O)c(I)c1)c1ccccc1 (centres undefined),–,inactive,inactive,–,–,–,–,inactive,inactive,inactive,–,inactive,inactive,inactive
